Structures can show the parent of a compound that is named as a salt.

For one test, the system named is MOLM14. As to the kind of experiment: cell viability relative to vehicle control; higher = less cytotoxic. As to conditions: 10 µM; SRSF2 genotype: SRSF2 P95H/wt. The gist of the method:
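Screening covered the Selleck bioactive, kinase and epigenetic probe libraries, less identity-inconsistent compounds, on CRISPR-edited mutant clones and isogenic wild-type clones of four leukaemia lines. Cells, at 2000 per well in 50 µL medium, received a single 10 µM acoustically dispensed dose. After 48 h the supernatant was removed and CellTiter-Glo luminescence was read. Viability was analysed in Genedata Screener as percent of the on-plate vehicle control.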
With `C[C@@H]1O[C@@H](OC[C@H]2O[C@@H](Oc3c(-c4ccc(O)c(O)c4)oc4cc(O)cc(O)c4c3=O)[C@H](O)[C@@H](O)[C@@H]2O)[C@H](O)[C@H](O)[C@H]1O` [Rutin (Rutoside)], the cell viability – broadly, a read-out of living cells in per cent, often relative to untreated cells – was 105%.

Take `CC(C)(F)C[C@H](N[C@@H](c1ccc(-c2ccc(S(C)(=O)=O)cc2)cc1)C(F)(F)F)C(=O)NC1(C#N)CC1` [Odanacatib (MK 0822)]: the cell viability amounted to 104%.

For `CCCCCCCCCCCCCCCc1cccc(O)c1C(=O)O` [Anacardic Acid], the cell viability was 86.3%.

In the case of `Cc1ccc(NC(=O)Nc2cc(C(F)(F)F)ccc2F)cc1Nc1ccc2c(c1)NC(=O)/C2=C\c1ccc[nH]1`, the cell viability is 86.5%.

As for `COc1ccc(/C=C/C(=O)C2(C(=O)/C=C/c3ccc(OC)c(OC)c3)CCCCC2)cc1OC`, the cell viability was determined as 0.4%.

As for `Cc1ccc(C)c(OCCCC(C)(C)C(=O)O)c1` [Gemfibrozil (Lopid)], the cell viability was 106%.

Turning to `NC(=O)c1cccc(-c2cccc(OC(=O)NC3CCCCC3)c2)c1`, the cell viability was determined as 99.5%.

For the compound `NC(=O)c1noc([C@H](CCCC2CCCCC2)CC(=O)NO)n1`, the cell viability worked out at 76.3%.

As for `COC(=O)Nc1nc2cc([S+]([O-])c3ccccc3)ccc2[nH]1` (stereo not given) [Oxfendazole], the cell viability was 70.5%.

For `Cc1cnc(C(=O)NCCc2ccc(S(=O)(=O)NC(=O)NC3CCCCC3)cc2)cn1` [Glipizide (Glucotrol)], the cell viability turned out to be 94.3%.

For `CC(C)c1nc(N(C)S(C)(=O)=O)nc(-c2ccc(F)cc2)c1/C=C/[C@@H](O)C[C@@H](O)CC(=O)O` [Rosuvastatin Calcium], the cell viability was 112%.

For `COc1ccc(-c2coc3cc(O)ccc3c2=O)cc1` [Formononetin (Formononetol)], the cell viability was 99.9%.

Regarding `COc1ccc(OC)c(C2C(C#N)=C(N)Oc3n[nH]c(-c4ccc5ccccc5c4)c32)c1` (stereo not given), the cell viability was determined as 98.7%.

`CCN1C(=O)CNc2ncc(-c3ccc(-c4nc[nH]n4)nc3C)nc21`: the cell viability worked out at 9.85%.

For `CN(C)c1ccc2nc3c(C(=O)O)cc(=O)c(O)c-3oc2c1` [Gallocyanine], the cell viability came out at 85.3%.

Staying with this test, now noted: 10 µM; SRSF2 genotype: SRSF2 wt/wt.
Consider `C#Cc1cccc(Nc2ncnc3cc(OCCOC)c(OCCO)cc23)c1` [OSI-420 (Desmethyl Erlotinib)], for which the cell viability turned out to be 29.9%.

On to `O=C(O)Cc1ccccc1Nc1c(Cl)cccc1Cl` [Diclofenac Sodium], for which the cell viability stood at 100%.

With `CC[C@H](C)C(=O)O[C@H]1C[C@@H](C)C=C2C=C[C@H](C)[C@H](CC[C@@H]3C[C@@H](O)CC(=O)O3)[C@H]21` [Lovastatin (Mevacor)], the cell viability turned out to be 100%.

In the case of `Clc1ccc2c(c1)CCc1cccnc1C2=C1CCNCC1` [Desloratadine], the cell viability turned out to be 94.3%.

Consider `CNCCCC12CCC(c3ccccc31)c1ccccc12` [Maprotiline hydrochloride], for which the cell viability was 83.2%.

For the compound `NC(=O)OCC(COC(N)=O)c1ccccc1` [Felbamate], the cell viability turned out to be 89.4%.

Take `CCN(CC)CCOCCOC(=O)C1(c2ccccc2)CCCC1` [Pentoxyverine Citrate]: the cell viability amounted to 104%.

`Cn1cc(C2=C(c3ccc(Cl)cc3Cl)C(=O)NC2=O)c2ccccc21`: the cell viability was 99.1%.

For the compound `Clc1ccc(C(Cn2ccnc2)OCc2ccc(Sc3ccccc3)cc2)c(Cl)c1` (stereo not given) [Fenticonazole nitrate], the cell viability came out at 73%.

Take `CC1(C)CCC(CN2CCN(c3ccc(C(=O)NS(=O)(=O)c4ccc(NCC5CCOCC5)c([N+](=O)[O-])c4)c(Oc4cnc5[nH]ccc5c4)c3)CC2)=C(c2ccc(Cl)cc2)C1` [Venetoclax (ABT-199, GDC-0199)]: the cell viability was 7.23%.

As to `C[N+]1(C)CCCC1C(=O)[O-]` (stereo not given) [Stachydrine], the cell viability is 104%.

Consider `CC1(C)[C@@H](O[C@H]2O[C@H](C(=O)O)[C@@H](O)[C@H](O)[C@H]2O[C@@H]2O[C@H](C(=O)O)[C@@H](O)[C@H](O)[C@H]2O)CC[C@]2(C)[C@H]3C(=O)C=C4[C@@H]5C[C@@](C)(C(=O)O)CC[C@]5(C)CC[C@@]4(C)[C@]3(C)CC[C@@H]12` [Dipotassium glycyrrhizinate], for which the cell viability was 103%.

Consider `C[C@H](NC(=O)CCc1nc2ccccc2c(=O)[nH]1)c1ccccc1`, for which the cell viability turned out to be 100%.

Take `N#CC(=Cc1cn(-c2ccccc2)c2ccccc12)C(=O)O`: the cell viability was 97.2%.

In the case of `COc1cc2nc(N3CCN(C(=O)C4CCCO4)CC3)nc(N)c2cc1OC` (stereo not given) [Terazosin HCl], the cell viability was determined as 99.2%.

As for `C[C@@H]1CC(=O)NN=C1c1ccc(NN=C(C#N)C#N)cc1` [Levosimendan], the cell viability amounted to 81.7%.

For `Cn1c(-c2ccccc2C(F)(F)F)nnc1C12CCC(c3noc(C4CC(F)(F)C4)n3)(CC1)CC2`, the cell viability came out at 87.7%.

`CCCCCCCCCCCCCCCC(=O)OCC(O)C1OC(=O)C(O)=C1O` [L-Ascorbyl 6-palmitate]: the cell viability is 109%.

In the case of `OC[C@H]1O[C@@H](Oc2ccc(O)cc2)[C@H](O)[C@@H](O)[C@@H]1O` [Arbutin (Uva, p-Arbutin)], the cell viability was found to be 101%.

As to `CC[C@H](C)C(=O)O[C@H]1C[C@H](O)C=C2C=C[C@H](C)[C@H](CC[C@@H](O)C[C@@H](O)CC(=O)O)[C@H]21` [Pravastatin sodium], the cell viability is 102%.

Turning to `C[C@H]1CNC(=O)c2cnn3ccc(nc23)N[C@H](C)c2cc(F)ccc2O1`, the cell viability was found to be 5.47%.

Regarding `COc1cc2c(cc1OC(C)C)[C@H](c1ccc(Cl)cc1)N(c1ccc(N(C)C[C@H]3CC[C@H](N4CCN(C)C(=O)C4)CC3)cc1)C(=O)C2`, the cell viability came out at 0.13%.

Take `CSCC[C@H](NC(=O)[C@H](CC(C)C)NC(=O)[C@H](Cc1c[nH]c2ccccc12)NC(=O)[C@H](CCC(N)=O)NC(=O)[C@@H](NC(=O)[C@H](Cc1ccccc1)NC(=O)[C@H](CC(=O)O)NC(=O)[C@H](CCC(N)=O)NC(=O)[C@H](C)NC(=O)[C@H](CCCNC(=N)N)NC(=O)[C@H](CCCNC(=N)N)NC(=O)[C@H](CO)NC(=O)[C@H](CC(=O)O)NC(=O)[C@H](CC(C)C)NC(=O)[C@H](Cc1ccc(O)cc1)NC(=O)[C@H](CCCCN)NC(=O)[C@H](CO)NC(=O)[C@H](Cc1ccc(O)cc1)NC(=O)[C@H](CC(=O)O)NC(=O)[C@H](CO)NC(=O)[C@@H](NC(=O)[C@H](Cc1ccccc1)NC(=O)[C@@H](NC(=O)CNC(=O)[C@H](CCC(N)=O)NC(=O)[C@H](CO)NC(=O)[C@@H](N)Cc1cnc[nH]1)[C@@H](C)O)[C@@H](C)O)C(C)C)C(=O)N[C@@H](CC(N)=O)C(=O)N[C@H](C(=O)O)[C@@H](C)O` [Glucagon HCl]: the cell viability worked out at 108%.

Take `CC(=O)O[C@]1(C)CC[C@@]23C[C@H]1C(C)(C)[C@@H]2CC[C@H]3C` [Cedryl acetate]: the cell viability is 106%.

As for `OC(CN1CCN(c2cccc(Cl)c2)CC1)C(c1ccccc1)c1ccccc1` (stereo not given), the cell viability was 94.5%.

Consider `C[C@@H]1O[C@@H](OC[C@H]2O[C@@H](Oc3c(-c4ccc(O)c(O)c4)oc4cc(O)cc(O)c4c3=O)[C@H](O)[C@@H](O)[C@@H]2O)[C@H](O)[C@H](O)[C@H]1O` [Rutin (Rutoside)], for which the cell viability was 103%.

As for `CC(C)(F)C[C@H](N[C@@H](c1ccc(-c2ccc(S(C)(=O)=O)cc2)cc1)C(F)(F)F)C(=O)NC1(C#N)CC1` [Odanacatib (MK 0822)], the cell viability was found to be 104%.

As to `CCCCCCCCCCCCCCCc1cccc(O)c1C(=O)O` [Anacardic Acid], the cell viability came to 82.9%.

`Cc1ccc(NC(=O)Nc2cc(C(F)(F)F)ccc2F)cc1Nc1ccc2c(c1)NC(=O)/C2=C\c1ccc[nH]1`: the cell viability was 94.4%.

Turning to `COc1ccc(/C=C/C(=O)C2(C(=O)/C=C/c3ccc(OC)c(OC)c3)CCCCC2)cc1OC`, the cell viability was 0.31%.

For the compound `Cc1ccc(C)c(OCCCC(C)(C)C(=O)O)c1` [Gemfibrozil (Lopid)], the cell viability came to 109%.

In the case of `NC(=O)c1cccc(-c2cccc(OC(=O)NC3CCCCC3)c2)c1`, the cell viability amounted to 99%.

As for `NC(=O)c1noc([C@H](CCCC2CCCCC2)CC(=O)NO)n1`, the cell viability was 80.6%.

`COC(=O)Nc1nc2cc([S+]([O-])c3ccccc3)ccc2[nH]1` (stereo not given) [Oxfendazole]: the cell viability amounted to 70.4%.

On to `Cc1cnc(C(=O)NCCc2ccc(S(=O)(=O)NC(=O)NC3CCCCC3)cc2)cn1` [Glipizide (Glucotrol)], for which the cell viability was 92.5%.

As for `CC(C)c1nc(N(C)S(C)(=O)=O)nc(-c2ccc(F)cc2)c1/C=C/[C@@H](O)C[C@@H](O)CC(=O)O` [Rosuvastatin Calcium], the cell viability is 105%.

As to `COc1ccc(-c2coc3cc(O)ccc3c2=O)cc1` [Formononetin (Formononetol)], the cell viability was 99.6%.

Consider `COc1ccc(OC)c(C2C(C#N)=C(N)Oc3n[nH]c(-c4ccc5ccccc5c4)c32)c1` (stereo not given), for which the cell viability worked out at 102%.

Take `CCN1C(=O)CNc2ncc(-c3ccc(-c4nc[nH]n4)nc3C)nc21`: the cell viability worked out at 11.8%.

In the case of `CN(C)c1ccc2nc3c(C(=O)O)cc(=O)c(O)c-3oc2c1` [Gallocyanine], the cell viability was determined as 86.2%.

The values are drawn from the supplement of paper PMC10981050.
